test: plasmodial surface anion channel blockers, osmotic lysis – cell-based, P. falciparum Indochina, OD700, 18 h, primary screen (AID 1157); settings: P. falciparum Indochina infected erythrocytes, osmotic lysis OD700, 18 h; higher = more signal, called active from +8 up or from −8 down

z-score, inactive:
CC(=O)OC[C@H]1O[C@@H](ON=C(C)C)[C@H](OC(C)=O)[C@@H](OC(C)=O)[C@@H]1OC(C)=O 0.539, CC(C)=CCCC(C)=CCON=C1[C@H]2CCn3c(=O)n(-c4ccccc4)c(=O)n3[C@H]2[C@H](O)[C@@H]2O[C@H]12 0.695, COC(=O)CC=C[C@@H](C)[C@@H](C=NOC[C@@H](C)[C@H](OCc1ccccc1)C(C)C)OC -0.0741, CCOC(=O)CCN1C(=O)[C@H]2[C@H]3[C@H](O)[C@H](O)CC(=NO[C@@H]4O[C@H](CO)[C@@H](O)[C@H](O)[C@H]4O)[C@@H]3CC[C@H]2C1=O 0.82, COC(=O)[C@H](C)NC(=O)CCC1CC(OC(=O)NCc2ccc3c(c2)OCO3)CC2(CCCC(COC(=O)NCCc3ccc(Cl)cc3)O2)O1 (stereo not given in full) 0.272, CC(CCN1CCCc2nc(C)c(C)cc21)=NOC[C@@H](O)COCc1ccco1 0.22, CC(CCN1CCCCc2nc(C)c(C)cc21)=NO[C@@H](C)c1cc(-c2c(C)cc(C)cc2C)no1 0.588, C[C@H]1CC[C@@H](C(=O)O)N[C@@H]1c1ccc(C#Cc2ccccc2)cc1 -0.267, COc1ccc(O[C@H]2C=C[C@@H](c3ccccc3)O[C@@H]2COC(=O)NCc2cccc3ccccc23)cc1 0.515, CC(C)CON=C1C[C@@H](O)[C@@H](O)[C@@H]2[C@@H]3C(=O)N(C(C)(C)C)C(=O)[C@@H]3CC[C@@H]12 -2.29, CC(C)CON=C1[C@H]2CCn3c(=O)n(C)c(=O)n3[C@H]2[C@H](O)[C@@H]2O[C@H]12 -0.162, CCOC(=O)CCN1C(=O)[C@H]2[C@H]3[C@H](O)[C@H](O)CC(=O)[C@@H]3CC[C@H]2C1=O 0.305, CC1(C)O[C@H]2OC([C@H](O)CON3C(=O)c4ccccc4C3=O)[C@H](O)[C@H]2O1 (stereo not given in full) -0.266, COc1cccc([C@H](O)Cn2cc(-c3ccc(CON=C(C)C)cc3)nn2)c1 1.54, COCC#Cc1ccc([C@@H]2N[C@H](C(=O)O)CC[C@H]2C)cc1 -0.867, O=C1C[C@H](c2ccccc2)[C@H](c2ccc(Br)cc2)O1 -1.6, CCCNC(=O)OC[C@H]1O[C@H](CCON=C[C@@H](NS(=O)(=O)c2ccc(C)cc2)[C@H](C)C=CCC(=O)OC)C=C[C@@H]1Oc1ccc(OC)cc1 0.441, CCOC(=O)[C@H](Cc1ccccc1)NC(=O)CCC1CC(OC(=O)NCCc2ccc(F)cc2)CC2(CCCC(COC(=O)NCCOc3ccccc3)O2)O1 (stereo not given in full) 0.272, C=CC[C@@H]1C=C[C@H](Oc2ccc(C)cc2)[C@@H](COC(=O)NCc2cccc3ccccc23)O1 0.346, O=C1C2=CC[C@H]3C(=O)N(C[C@@H]4CCCO4)C(=O)[C@H]3[C@H]2[C@H](O)[C@@H]2O[C@H]12 0.108, CSCC[C@@H]1NC(=O)CC=C[C@@H](C)COC(=O)[C@H](C)COC1=O -1.58, COC(=O)[C@H](Cc1ccccc1)NC(=O)[C@@H](C)CO -1.87, O=C1[C@H]2[C@H]3[C@H](O)[C@H](O)CC(=NOCc4ccccc4)[C@@H]3CC[C@H]2C(=O)N1c1cccc(Oc2ccccc2)c1 0.845, CC(C)C(=O)N[C@H]1CCCN1C(=O)C=Cc1ccccc1 0.346, CCN1C(=O)[C@H]2[C@H]3[C@H](O)[C@H](O)CC(=NOCC(C)C)[C@H]3CC[C@H]2C1=O -0.433, C#CCCCON=C1[C@H]2CCn3c(=O)n(Cc4cc5c(cc4Cl)OCO5)c(=O)n3[C@H]2[C@H](O)[C@@H]2O[C@H]12 0.035, COC(=O)[C@H](C)NC(=O)CCC1CC(OC(=O)NCc2cccc3ccccc23)CC2(CCCC(COC(=O)NCCOc3ccccc3)O2)O1 (stereo not given in full) 0.346, CO[C@H]1COC(=O)CC=C[C@@H](C)COC(=O)[C@H]2CCCN2C(=O)CC=C[C@H]1C 0.0572, O=C1C[C@@H](O)[C@@H](O)[C@@H]2[C@@H]3C(=O)N(C4CCCCC4)C(=O)[C@@H]3CC[C@@H]12 -0.0387, CN1CCc2nc(-c3ccccc3)c(-c3ccccc3)cc2C1 -0.021

Source: PubChem BioAssay
